{
  "source": "PubChem BioAssay (NCI)",
  "note": "This is part of a sample that, as a whole, favours compounds with a hit. Of some 83,000 tested, about 20% had one in any assay.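 Note: values are percent growth. 100 is the growth of untreated cells, values between 100 and 0 indicate rising inhibition; between -100 and 0 indicates cell death.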 Unmarked numbers belong to inactive results. The source made the active and inactive calls. How the source made its calls: active means growth percent below 10; inactive means the rest.",
  "data": [
    {"system": "HCT-116 colon", "experiment": "NCI-60 one-dose screen, 48 h (100 = growth as untreated, 0 = no growth, -100 = all killed)", "settings": "10 µM unless noted", "values": [
      {"molecule": "COC1=C(Br)C(=O)C(OC)=C(Br)C1=O", "growth": "90.1%"},
      {"molecule": "Cc1cc(C)nc(NC(N)=NCCc2ccccc2)n1", "growth": "27.9%"},
      {"molecule": "Cc1nn(-c2ccc(Cl)cc2)c(=O)n1CCn1cnc2ccccc21", "growth": "97.5%"},
      {"molecule": "Brc1ccc(Cn2nnnc2-c2ccn(-c3ccccc3)n2)cc1", "growth": "49.4%"},
      {"molecule": "O=C1C=C(C(O)c2ccc(O)cc2)C(=O)c2ccccc21", "note": "(stereo not given)", "growth": "96.1%"},
      {"molecule": "CCCC(=O)N1CCCCC1CC", "note": "(stereo not given)", "growth": "116%"},
      {"molecule": "O=[N+]([O-])c1ccc(/C=N\\Nc2ccccc2)cc1", "growth": "66.3%"},
      {"molecule": "Nc1nc(N)c2nc3c(nc2n1)CCCCCCCCCC3", "growth": "21.4%"},
      {"molecule": "NC(=O)[C@@H]1CC2CCC1C2", "note": "(stereo not given in full)", "growth": "101%"},
      {"molecule": "C[N+](C)(CCCCCC[N+](C)(C)C1c2ccccc2-c2ccccc21)C1c2ccccc2-c2ccccc21", "growth": "101%"},
      {"molecule": "O=C(c1ccccc1)C(CN1CCOCC1)c1ccccc1", "note": "(stereo not given)", "growth": "3.3% (active)"},
      {"molecule": "COCCNC1=C(Cl)C(=O)c2ccccc2C1=O", "growth": "86.8%"},
      {"molecule": "CC(C)(C)CC(C)(C)c1ccc(OCCOCC[N+](C)(C)CC(=O)[O-])cc1", "growth": "107%"},
      {"molecule": "O=C(N/N=C\\c1c(O)ccc2ccccc12)C1CC1", "growth": "13.1%"},
      {"molecule": "O=[N+]([O-])c1cccc(/C=N\\Nc2ccccc2)c1", "growth": "58.3%"},
      {"molecule": "Oc1ccccc1/C=N\\NC(=S)Nc1ccc(F)cc1", "growth": "25.8%"},
      {"molecule": "O=C1c2ccccc2C(=Cc2ccccc2)c2ccccc21", "growth": "5.11% (active)"},
      {"molecule": "O=C(/C(=C(\\C(=O)c1ccccc1)c1ccccc1)c1ccccc1)c1ccccc1", "growth": "14.1%"},
      {"molecule": "Nc1c(Cl)cc(N=Nc2ccccc2)cc1Cl", "growth": "67.4%"},
      {"molecule": "Oc1cccc2oc(=S)[nH]c12", "growth": "107%"},
      {"molecule": "O=C(/C=C\\c1ccc2c(c1)OCO2)/C=C/c1ccc2c(c1)OCO2", "growth": "-12.5% (active)"},
      {"molecule": "O=C(O)c1cccc2c1Cc1cc([N+](=O)[O-])ccc1-2", "growth": "97.5%"},
      {"molecule": "O=C(O)c1cccc2c1C(=O)N(c1ccc3c(c1)Cc1ccccc1-3)C2=O", "growth": "112%"},
      {"molecule": "O=[N+]([O-])c1ccc(N/N=C(\\C(=N/Nc2ccc([N+](=O)[O-])cc2[N+](=O)[O-])c2ccccc2)c2ccccc2)c([N+](=O)[O-])c1", "growth": "65%"},
      {"molecule": "OCC12CCCC(CO)(COC1)C2O", "note": "(stereo not given)", "growth": "100%"},
      {"molecule": "O=C1C=Cc2ncccc2C1=O", "growth": "27.1%"},
      {"molecule": "O=C(NC1=CC(=O)c2ccccc2C1=O)c1ccccc1", "growth": "-69% (active)"},
      {"molecule": "COc1c(N)c2c(c([N+](=O)[O-])c1OC)C(=O)OC2", "growth": "102%"},
      {"molecule": "COc1ccc(/C=C/C(=O)c2ccc([N+](=O)[O-])cc2)cc1", "growth": "99.2%"},
      {"molecule": "c1ccc(C2Cc3ccccc3C2=NC2CCCCC2)cc1", "note": "(stereo not given)", "growth": "96.9%"},
      {"molecule": "O=C(CI)Nc1ccc(O)c2ccccc12", "growth": "-59.5% (active)"},
      {"molecule": "[B-][N+](CC)(CC)c1ccccc1", "growth": "100%"}
    ]},
    {"system": "HCC-2998 colon", "experiment": "NCI-60 one-dose screen, 48 h (100 = growth as untreated, 0 = no growth, -100 = all killed)", "settings": "10 µM unless noted", "values": [
      {"molecule": "COC1=C(Br)C(=O)C(OC)=C(Br)C1=O", "growth": "114%"},
      {"molecule": "Cc1cc(C)nc(NC(N)=NCCc2ccccc2)n1", "growth": "94.5%"},
      {"molecule": "Cc1nn(-c2ccc(Cl)cc2)c(=O)n1CCn1cnc2ccccc21", "growth": "104%"},
      {"molecule": "Brc1ccc(Cn2nnnc2-c2ccn(-c3ccccc3)n2)cc1", "growth": "80.1%"},
      {"molecule": "O=C1C=C(C(O)c2ccc(O)cc2)C(=O)c2ccccc21", "note": "(stereo not given)", "growth": "97%"},
      {"molecule": "CCCC(=O)N1CCCCC1CC", "note": "(stereo not given)", "growth": "115%"},
      {"molecule": "O=[N+]([O-])c1ccc(/C=N\\Nc2ccccc2)cc1", "growth": "96.6%"},
      {"molecule": "Nc1nc(N)c2nc3c(nc2n1)CCCCCCCCCC3", "growth": "39.2%"},
      {"molecule": "NC(=O)[C@@H]1CC2CCC1C2", "note": "(stereo not given in full)", "growth": "121%"},
      {"molecule": "C[N+](C)(CCCCCC[N+](C)(C)C1c2ccccc2-c2ccccc21)C1c2ccccc2-c2ccccc21", "growth": "110%"},
      {"molecule": "O=C(c1ccccc1)C(CN1CCOCC1)c1ccccc1", "note": "(stereo not given)", "growth": "54.4%"},
      {"molecule": "COCCNC1=C(Cl)C(=O)c2ccccc2C1=O", "growth": "95%"},
      {"molecule": "CC(C)(C)CC(C)(C)c1ccc(OCCOCC[N+](C)(C)CC(=O)[O-])cc1", "growth": "108%"},
      {"molecule": "O=C(N/N=C\\c1c(O)ccc2ccccc12)C1CC1", "growth": "101%"},
      {"molecule": "COc1cc2nc(Cl)nc(Nc3cccc(C(=O)/C=C/c4ccc(F)cc4)c3)c2cc1OC", "growth": "49.9%"},
      {"molecule": "Oc1ccccc1/C=N\\NC(=S)Nc1ccc(F)cc1", "growth": "39.7%"},
      {"molecule": "O=C1c2ccccc2C(=Cc2ccccc2)c2ccccc21", "growth": "-45.7% (active)"},
      {"molecule": "O=C(/C(=C(\\C(=O)c1ccccc1)c1ccccc1)c1ccccc1)c1ccccc1", "growth": "52%"},
      {"molecule": "Nc1c(Cl)cc(N=Nc2ccccc2)cc1Cl", "growth": "87.1%"},
      {"molecule": "Oc1cccc2oc(=S)[nH]c12", "growth": "100%"},
      {"molecule": "O=C(/C=C\\c1ccc2c(c1)OCO2)/C=C/c1ccc2c(c1)OCO2", "growth": "41.4%"},
      {"molecule": "O=C(O)c1cccc2c1Cc1cc([N+](=O)[O-])ccc1-2", "growth": "101%"},
      {"molecule": "O=C(O)c1cccc2c1C(=O)N(c1ccc3c(c1)Cc1ccccc1-3)C2=O", "growth": "102%"},
      {"molecule": "CN(C)c1ccc(N)c2ccccc12", "growth": "50.2%"},
      {"molecule": "Cc1ccc2c(c1)c1nc3cc(C)c(C)cc3nc1n2CCN(C)C", "growth": "32.9%"},
      {"molecule": "OCC12CCCC(CO)(COC1)C2O", "note": "(stereo not given)", "growth": "100%"},
      {"molecule": "O=C1C=Cc2ncccc2C1=O", "growth": "110%"},
      {"molecule": "O=C(NC1=CC(=O)c2ccccc2C1=O)c1ccccc1", "growth": "32.3%"},
      {"molecule": "COc1c(N)c2c(c([N+](=O)[O-])c1OC)C(=O)OC2", "growth": "105%"},
      {"molecule": "COc1ccc(/C=C/C(=O)c2ccc([N+](=O)[O-])cc2)cc1", "growth": "105%"},
      {"molecule": "O=C(CI)Nc1ccc(O)c2ccccc12", "growth": "82.4%"},
      {"molecule": "[B-][N+](CC)(CC)c1ccccc1", "growth": "105%"},
      {"molecule": "CC(C)(C)c1ccc(OCCCCCCCN2CCNCC2)cc1", "growth": "-4.86% (active)"}
    ]}
  ]
}
